Inconclusive results are not listed. A call without a number means that no potency is given here. Values without a mark were called inactive. Calls of active or inactive are those of the source. Calls follow the shape of the dose curve; as a rule, active = well fitted cell-killing curve with a large enough effect in the repeat runs; inconclusive = weak or mixed curves, or effect the other way; inactive = flat fitted curve, though single readings scatter.

The nature of one test: cAMP Responsive Elements (CRE) small molecule antagonists, cell-based qHTS assay: qHTS cell viability counter screen (AID 2060913). Also: nearly all actives have a fitted effect of over 40% in size. The following applies: CRE-bla HEK293T viability, CellTiter-Glo luminescence, 5 h; series mostly up to 92.4 µM. A digest of the protocol: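 Cytotoxicity read in the same wells as the CRE-bla HEK293T antagonist assay: after 3 h compound with 0.25 uM NKH477 final and 2 h beta-lactamase substrate, CellTiter-Glo luminescence measured.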
(In general: qHTS replaces the single test concentration by a dilution series.)
For the compound `CC(=O)CCc1ccccc1`, the Potency result was “inactive”.
As to `O=C(C(=O)c1ccccc1)c1ccccc1`, the Potency result is “inactive”.
`COC(=O)C(C)=O`: the Potency entry was “inactive”.
Still for that read-out and setting: under `CCCCCCCCCCCCCCCS(=O)(=O)Oc1ccccc1` stands “inactive”.
Regarding `OC[C@H]1O[C@@H]2O[C@H]3[C@H](O)[C@@H](O)[C@@H](O[C@H]4[C@H](O)[C@@H](O)[C@@H](O[C@H]5[C@H](O)[C@@H](O)[C@@H](O[C@H]6[C@H](O)[C@@H](O)[C@@H](O[C@H]7[C@H](O)[C@@H](O)[C@@H](O[C@H]1[C@H](O)[C@H]2O)O[C@@H]7CO)O[C@@H]6CO)O[C@@H]5CO)O[C@@H]4CO)O[C@@H]3CO`, the Potency result is “inactive”.
In the case of `CC(CO)CO`, the Potency entry was “inactive”.
For `CC(C)Cn1cnc2c(N)nc3ccccc3c21`, the viability change, negative = cytotoxic is -1.2% [at 18.9 µM].
Turning to `COc1ccc2nc(S(=O)Cc3ncc(C)c(OC)c3C)[nH]c2c1` (stereo unspecified), the Potency result is “inactive”.
Turning to `O=C(O)CCC(=O)O`, the Potency result is “inactive”.
In the case of `CCCCCCCCCCCCCCCC(=O)OC[C@H](O)[C@H]1OC(=O)C(O)=C1O`, the Potency entry is “inactive”.
Regarding `CC1=CC(=C(c2ccc(N)cc2)c2ccc(N)cc2)C=CC1=N`, the viability change, negative = cytotoxic is -2.05% [at 8.39 µM].
Consider `CN(C)C(=O)Oc1ccc[n+](C)c1`, for which the Potency result was “inactive”.
Still for that read-out and setting: under `Cc1oc(-c2ccccc2)nc1CCOc1cccc2c1ccn2CCC(=O)O` stands “inactive”.
With `OCCN1CCNCC1`, the Potency entry is “inactive”.
`C[C@]12CCC(=O)C=C1C=C[C@@H]1[C@@H]2CC[C@@]2(C)[C@H]1CC[C@@]21CCC(=O)O1`: the Potency result is “inactive”.
Still for that read-out and setting: under `C=CC(C)(CCC=C(C)C)OC(=O)CC(C)C` (stereo unspecified) stands “inactive”.

A further test is described as follows: cAMP Responsive Elements (CRE) small molecule agonists, cell-based qHTS assay: qHTS cell viability counter screen (AID 2060914). Also: nearly all actives have a fitted effect of over 50% in size. The note with it: CRE-bla HEK293T viability, CellTiter-Glo luminescence, 5 h; series mostly up to 92.4 µM. A digest of the protocol:
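HEK 293T CRE-bla; DMEM + 10% dialyzed FBS, 25 mM HEPES; 18 h pre-incubation; compound 3 h, 37 °C/5% CO2; CellTiter-Glo added after reporter read; luminescence after 30 min RT.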
As to `OC1CCCc2ccccc21` (stereo unspecified), the Potency result is “inactive”.
Still for that read-out and setting: under `CC(C)(Cc1c[nH]c2ccccc12)NCC(O)COc1ccccc1C#N` (stereo unspecified) stands “inactive”.
Still for that read-out and setting: under `Cc1cc(=O)[nH]c(C(C)C)n1` stands “inactive”; under `COC(=O)C1=C(C)NC(C)=C(C(=O)O[C@@H]2CCCN(Cc3ccccc3)C2)[C@@H]1c1cccc([N+](=O)[O-])c1`, “inactive”.
For `NCCOCCO`, the Potency result was “inactive”.
Still for that read-out and setting: under `O=C(O)c1cccc(C(=O)O)n1` stands “inactive”.
The same measure, in the same setting: under `Cc1ccc(NC(=O)N(C)C)cc1NC(=O)N(C)C` stands “inactive”.
Turning to `O=C(O)CN(CCN(CC(=O)O)CC(=O)O)CC(=O)O`, the activity change, negative = cytotoxicity is -20.1% [at 3.27 µM].
As to `OCCNCCO`, the Potency result was “inactive”.
The same measure, in the same setting: then `NC(N)=NC(=O)Cc1c(Cl)cccc1Cl`, with “inactive”; and `Cc1ccc(C(=O)O)o1`, with “inactive”; and `O=C(O)CNc1ccccc1`, with “inactive”.
For the compound `CCCN1C[C@H](CSC)C[C@@H]2c3cccc4[nH]cc(c34)C[C@H]21`, the Potency result is “inactive”.
Still for that read-out and setting: under `CCCCN1C(=O)[C@@H]([C@H](O)C2CCCCC2)NC(=O)C12CCN(Cc1ccc(Oc3ccc(C(=O)O)cc3)cc1)CC2` stands “inactive”.
Still for that read-out and setting: then `CCCCCCCCCCCCCCC1CO1` (stereo unspecified), with “inactive”.
In the case of `CCCCC(CC)COCCC#N` (stereo unspecified), the Potency entry is “inactive”.
In the case of `O=S(=O)(O)c1ccc2cc(O)ccc2c1`, the Potency result was “inactive”.
Same read-out and setting: then `CC1CCCC1`, with “inactive”; and `CC1=C(/C=C/C(C)=C/C=C/C(C)=C/C(=O)O)C(C)(C)CCC1`, with “inactive”; and `O=C(/C=C/c1ccccc1)OCCc1ccccc1`, with “inactive”.
The same measure, in the same setting: under `CCC(C)(C)C1CCC(=O)CC1` stands “inactive”.
For the compound `C=CCN1CCc2nc(N)sc2CC1`, the Potency entry is “inactive”.
In the case of `CC(C)c1ccc2oc3nc(N)c(C(=O)O)cc3c(=O)c2c1`, the Potency entry is “inactive”.
Turning to `COc1cc(C(=O)OC(COCCC(C)C)CN2CCOCC2)cc(OC)c1OC` (stereo unspecified), the Potency result was “inactive”.
Consider `CC(=O)CCc1ccccc1`, for which the Potency result is “inactive”.
Consider `O=C(C(=O)c1ccccc1)c1ccccc1`, for which the Potency entry was “inactive”.
With `COC(=O)C(C)=O`, the Potency result was “inactive”.
As to `CCCCCCCCCCCCCCCS(=O)(=O)Oc1ccccc1`, the Potency entry is “inactive”.
`OC[C@H]1O[C@@H]2O[C@H]3[C@H](O)[C@@H](O)[C@@H](O[C@H]4[C@H](O)[C@@H](O)[C@@H](O[C@H]5[C@H](O)[C@@H](O)[C@@H](O[C@H]6[C@H](O)[C@@H](O)[C@@H](O[C@H]7[C@H](O)[C@@H](O)[C@@H](O[C@H]1[C@H](O)[C@H]2O)O[C@@H]7CO)O[C@@H]6CO)O[C@@H]5CO)O[C@@H]4CO)O[C@@H]3CO`: the Potency result was “inactive”.
Regarding `CC(CO)CO`, the Potency result was “inactive”.
With `CC(C)Cn1cnc2c(N)nc3ccccc3c21`, the activity change, negative = cytotoxicity is -0.0081% [at 18.9 µM].
As for `COc1ccc2nc(S(=O)Cc3ncc(C)c(OC)c3C)[nH]c2c1` (stereo unspecified), the Potency entry was “inactive”.
In the case of `O=C(O)CCC(=O)O`, the Potency entry is “inactive”.
`CCCCCCCCCCCCCCCC(=O)OC[C@H](O)[C@H]1OC(=O)C(O)=C1O`: the Potency entry is “inactive”.
On to `CC1=CC(=C(c2ccc(N)cc2)c2ccc(N)cc2)C=CC1=N`, for which the activity change, negative = cytotoxicity was -0.199% [at 8.39 µM].
As for `CN(C)C(=O)Oc1ccc[n+](C)c1`, the Potency result was “inactive”.
On to `Cc1oc(-c2ccccc2)nc1CCOc1cccc2c1ccn2CCC(=O)O`, for which the Potency entry is “inactive”.
As to `OCCN1CCNCC1`, the Potency entry is “inactive”.
Regarding `C[C@]12CCC(=O)C=C1C=C[C@@H]1[C@@H]2CC[C@@]2(C)[C@H]1CC[C@@]21CCC(=O)O1`, the Potency result is “inactive”.
Turning to `C=CC(C)(CCC=C(C)C)OC(=O)CC(C)C` (stereo unspecified), the Potency entry was “inactive”.

(Values after PubChem BioAssay (Tox21).)
